Hit rate of the full screen: of about 28,000 compounds, about 410 (1.5%) were called active. The entries come from a sample that favours actives as a whole. Unmarked numbers belong to inactive results. Cut-off read from the data, not from the text of the source: active = activation above about 52%; inconclusive = no clear call, values can overlap the other calls; inactive = below that.
Assay: mutant p53 pathway re-activators, primary screen, cell-based, SW480, luciferase, single point, HTS (AID 624151)
Conditions: SW480 PUMA-promoter luciferase, p53 mutant reactivation; at 9.98 µM; stronger effect = higher value

Structure (SMILES) | activation
N#Cc1c(NC(=O)CCn2cnc3ccccc3c2=O)sc2c1CCCC2 | 4.75%
O=C(CS(=O)(=O)c1ccccc1)Nc1ccc2c(c1)OCCO2 | 61.6% (active)
COc1ccc(C#Cc2cnc3c(c2)C(=O)N([C@H](C)CO)C[C@H](C)[C@@H](CN(C)C)O3)cc1 | 0.282%
O=C(Nc1ccc(-c2nc3ccccc3o2)c(O)c1)c1ncn[nH]1 | -35%
Cc1nc(SCC(=O)Nc2ccc(C(=O)O)cc2)[nH]c(=O)c1C | -11.8%
CC(=O)CCc1c(C)[nH]c2ccc(C)cc2c1=O | 14.2%
COc1ccc(OC)c2c1CC(C)(C)N=C2SC | -18.5%
CCOc1ccc(Cl)cc1S(=O)(=O)NC1CC(C)(C)NC(C)(C)C1 | 2.34%
O=C(CSc1nnc(-c2ccccc2F)n1-c1ccccc1)Nc1ccc(Br)cc1 | -2.35%
COCC#Cc1cnc2c(c1)C(=O)N([C@@H](C)CO)C[C@@H](C)[C@H](CN(C)C(=O)c1cnccn1)O2 | 2.72%
Cc1ccc(S(=O)(=O)Nc2ccc3c(c2)C(=O)N([C@H](C)CO)C[C@@H](C)[C@H](CN(C)S(=O)(=O)c2ccc(C)cc2)OCCCC[C@@H](C)O3)cc1 | -37.2%
COc1ccccc1NC(=O)CSc1ncc(-c2ccccc2)nn1 | 36.5%
Cc1ccnc(NC(c2cccc([N+](=O)[O-])c2)c2ccc3ccc(C)nc3c2O)c1 (configuration not stated) | -13.9%
COCC#Cc1cnc2c(c1)C(=O)N([C@H](C)CO)C[C@H](C)[C@@H](CN(C)C(=O)Nc1cc(F)ccc1F)O2 | 13.3%
COc1ccccc1-n1c(N)cc(=O)nc1SCC(=O)Nc1ccc(Br)cc1 | 3.88%
CC(Sc1ncn(-c2ccccc2)n1)C(=O)Nc1ccc(Cl)cc1 (configuration not stated) | 7.31%
Cc1ccc(NC(=O)CCCN2C(=O)c3ccccc3C2=O)cc1 | 11.8%
O=C(CSc1nnc(-c2ccc(Br)cc2)o1)Nc1ccc2ccccc2c1 | -20.7%
Cc1cccc(NC(=O)CSc2nc3c(cc2C#N)CCCCC3)c1 | 90.8% (active)
Cc1[nH]c2ccccc2c1C(=O)CSc1ccc2ccccc2n1 | -16.4%
COc1cc(NC(=O)COc2ccccc2Br)c(OC)cc1Cl | 132% (active)

Structure (SMILES) | activation
Cn1nc(CC(=O)Nc2ccc3c(c2)oc2ccccc23)c2ccccc2c1=O | -34.2%
CNC[C@H]1Oc2cc(C#CC(C)(C)O)ccc2S(=O)(=O)N([C@@H](C)CO)C[C@@H]1C | 15.9%
C[C@@H]1CN([C@H](C)CO)S(=O)(=O)c2ccc(C#C[C@@H](C)O)cc2O[C@H]1CN(C)C(=O)CC1CC1 | 0.298%
Cc1cc(=O)oc2cc(OC(C)C(=O)Nc3ccc(Cl)c(C(F)(F)F)c3)ccc12 (configuration not stated) | 0.711%
O=C(CSc1nnc(-c2ccncc2)n1-c1ccccc1)Nc1ccc(Cl)c(Cl)c1 | 16.3%
COc1ccc(N(CC(=O)Nc2ccccc2F)S(C)(=O)=O)cc1 | -10.8%
COc1ccc(C(=O)CCC(=O)Nc2ccc(Br)cc2)cc1 | -1.31%
COc1cccc(C#Cc2cnc3c(c2)C(=O)N([C@@H](C)CO)C[C@H](C)[C@@H](CN(C)C(=O)C2CCC2)O3)c1 | 9.52%
Cc1ccc(S(=O)(=O)c2nc(-c3cccs3)oc2NCc2cccnc2)cc1 | -4.49%
O=C(COc1ccc([N+](=O)[O-])cc1)Nc1ccc2oc(-c3cccc(F)c3)nc2c1 | 43.6%
CS(=O)(=O)N(CC(=O)Nc1cc(C(F)(F)F)ccc1Cl)c1ccccc1Br | -13.9%
COc1ccc(NC(=O)Cn2cnc3sc(C)c(C)c3c2=O)cc1 | 4.48%
C[C@@H]1CN([C@@H](C)CO)S(=O)(=O)c2ccc(C#CC3(O)CCCC3)cc2O[C@H]1CN(C)C(=O)c1ccncc1 | 7.47%
Cc1ccc2oc(C(=O)Nc3nnc(SCc4ccccc4)s3)c(C)c2c1 | 17.4%
CCOc1ccc2c(=O)c(Oc3ccccc3Br)coc2c1 | 53.9% (active)
Cc1ccc2c(c1)CCCN2S(=O)(=O)c1cc(OCC(N)=O)c(C)cc1Cl | -21.2%
Cc1cc2nc(-c3ccc(NC(=O)COc4ccccc4[N+](=O)[O-])cc3)oc2cc1C | 68.1% (active)
C/C=C/c1cnc2c(c1)C(=O)N([C@@H](C)CO)C[C@H](C)[C@@H](CN(C)C(=O)C1CC1)O2 | -5.73%
CS(=O)(=O)N(CC(=O)Nc1ccc(Br)cc1)c1cc(Cl)c(Cl)cc1Cl | -23.8%
CN(C)c1ccc(NC(=O)CSc2nc3c(c(C(F)(F)F)c2C#N)CCCCCC3)cc1 | -6.67%
C[C@@H]1CCCCO[C@@H](CN(C)S(=O)(=O)c2cn(C)cn2)[C@@H](C)CN([C@@H](C)CO)C(=O)c2cc(NC(=O)NC3CCCCC3)ccc2O1 | 16%
